This note sets out measurements from PubChem BioAssay (NCI).

Structures are written as SMILES. Compounds without any hit were thinned out: in the full panel of roughly 83,000, 20% have a hit.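 A percent growth of 40 corresponds to 60% growth inhibition; 0 means no net growth; -100 means all cells died. Active threshold: below 10.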 A number with no mark means an inactive call. Calls of active or inactive are those of the source.

Some test systems named below: SK-MEL-2 melanoma; EKVX NSCLC; SN12C renal; UO-31 renal; TK-10 renal; ACHN renal; CAKI-1 renal; A498 renal; CCRF-CEM leukemia; MOLT-4 leukemia; SR leukemia; RPMI-8226 leukemia; OVCAR-8 ovarian; OVCAR-5 ovarian; OVCAR-4 ovarian; SK-OV-3 ovarian; IGROV1 ovarian; OVCAR-3 ovarian; HS 578T breast; NCI/ADR-RES ovarian.
Assay in all cases: NCI-60 one-dose screen, 48 h (100 = growth as untreated, 0 = no growth, -100 = all killed)
What all share (settings): 10 µM unless noted

Turning to `Cc1nc2c(c(-c3ccccc3)n1)Cc1c(ccc3ccccc13)O2`, the growth is 112% in the test with SK-MEL-2 melanoma; 128% in the test on EKVX NSCLC; 102% in the test on SN12C renal; 69.8% with UO-31 renal; 106% with TK-10 renal; 90.8% in the test with ACHN renal. Moreover, the growth in the test with CAKI-1 renal was 109%; with A498 renal it was 79.1%; in the test on CCRF-CEM leukemia it was 96.5%; in the test on MOLT-4 leukemia, 97%; in the test with SR leukemia it was 107%; in the test on RPMI-8226 leukemia it was 87%. Moreover, the growth with OVCAR-8 ovarian is 95.1%; in the test with OVCAR-5 ovarian, 93.1%; in the test with OVCAR-4 ovarian, 99.4%; in the test with SK-OV-3 ovarian, 96.4%; in the test with IGROV1 ovarian, 118%; with OVCAR-3 ovarian, 99.1%. For the same compound, the figures for the growth in the test with HS 578T breast and with NCI/ADR-RES ovarian were 83.3% and 98%, respectively.
With `COc1cc(OCc2cccc(-c3ccccc3)c2C)cc(OC)c1CN1CCCCC1C(=O)NCCOCCOCCN` (stereo not given), the growth is 98.4% with SK-MEL-2 melanoma; 85.5% in the test on EKVX NSCLC; 87.6% with SN12C renal; 79.1% with UO-31 renal; 125% in the test on TK-10 renal; 98.7% with ACHN renal. The growth with CAKI-1 renal is 92.4%; in the test on A498 renal, 72.9%; in the test with CCRF-CEM leukemia, 1% (active); with MOLT-4 leukemia, 38.4%; in the test with SR leukemia, -26% (active); in the test with RPMI-8226 leukemia, 13.4%. Also, the growth is 82.8% in the test with OVCAR-8 ovarian; 101% with OVCAR-5 ovarian; 53.3% in the test with OVCAR-4 ovarian; 104% in the test with SK-OV-3 ovarian; 70% with IGROV1 ovarian; 85% with OVCAR-3 ovarian. Moreover, the growth with HS 578T breast was 84.5%; in the test on NCI/ADR-RES ovarian, 103%.
Take `N=C(N)c1ccc(-c2ccc(-c3ccccc3)s2)nc1`: the growth with SK-MEL-2 melanoma is 104%; with EKVX NSCLC, 88.8%; with SN12C renal, 82.4%; with UO-31 renal it was 79.9%; in the test on TK-10 renal, 106%; in the test with ACHN renal it was 91.5%. For the same compound, the growth in the test on CAKI-1 renal was 73.6%; in the test with A498 renal it was 88.3%; in the test with CCRF-CEM leukemia, 68.9%; with MOLT-4 leukemia, 57.3%; in the test with SR leukemia it was 12.5%; with RPMI-8226 leukemia it was 48%. Besides, the growth is 91.9% with OVCAR-8 ovarian; 92.9% with OVCAR-5 ovarian; 107% in the test on OVCAR-4 ovarian; 88.6% in the test on SK-OV-3 ovarian; 82.3% in the test on IGROV1 ovarian; 95% in the test on OVCAR-3 ovarian. Moreover, the results for the growth with HS 578T breast and in the test on NCI/ADR-RES ovarian were 85% and 96.7%, respectively.
In the case of `O=C1C=CC2(O)OC(c3ccccc3)CC(=O)C2=C1O` (stereo not given), the growth was 102% in the test on SK-MEL-2 melanoma; 89.1% with EKVX NSCLC; 78.9% with SN12C renal; 62.7% in the test with UO-31 renal; 126% with TK-10 renal; 97.8% in the test on ACHN renal. In addition, the growth with CAKI-1 renal is 86.5%; in the test with A498 renal, 96%; in the test with CCRF-CEM leukemia it was 46.1%; with MOLT-4 leukemia it was 77.8%; in the test on SR leukemia, 56.2%; with RPMI-8226 leukemia, 64.3%. Further, the growth with OVCAR-8 ovarian is 82%; with OVCAR-5 ovarian it was 96.4%; in the test on OVCAR-4 ovarian it was 79.5%; with SK-OV-3 ovarian, 106%; in the test with IGROV1 ovarian, 90.9%; in the test with OVCAR-3 ovarian, 1.12% (active). Besides, the growth in the test on HS 578T breast was 102%; in the test on NCI/ADR-RES ovarian, 86%.
Turning to `CN1CCN(CCCNC(=O)c2c3c(n4ccccc24)C(=O)c2ncccc2C3=O)CC1`, the growth is 9.41% (active) in the test with SK-MEL-2 melanoma; 24% in the test on EKVX NSCLC; -48.5% (active) in the test on SN12C renal; 32.2% in the test on UO-31 renal; 56.7% in the test with TK-10 renal; 7.62% (active) in the test on ACHN renal. In addition, the growth in the test with CAKI-1 renal is 75.4%; in the test with A498 renal, 45.8%; in the test with CCRF-CEM leukemia it was -11.5% (active); in the test with MOLT-4 leukemia, -35.1% (active); in the test with SR leukemia, -8.6% (active); with RPMI-8226 leukemia it was 29.4%. For the same compound, the growth was -9.12% (active) with OVCAR-8 ovarian; 39.4% in the test on OVCAR-5 ovarian; -100% (active) in the test on OVCAR-4 ovarian; 28.6% with SK-OV-3 ovarian; -24.6% (active) with IGROV1 ovarian; -10.7% (active) with OVCAR-3 ovarian. The figures for the growth in the test with HS 578T breast and in the test with NCI/ADR-RES ovarian were 61.2% and 40.9%, respectively.
On to `O=C(N/N=C/c1ccccc1Cl)c1ccccc1Nc1ccnc(C(F)(F)F)c1`, for which the growth was -24% (active) with SK-MEL-2 melanoma; 11.7% in the test with EKVX NSCLC; 9.09% (active) with SN12C renal; 1.62% (active) with UO-31 renal; 16.1% in the test on TK-10 renal; 1.95% (active) in the test on ACHN renal. Further, the growth in the test on CAKI-1 renal was 1.49% (active); in the test on A498 renal, -25% (active); with CCRF-CEM leukemia, 11.2%; in the test with MOLT-4 leukemia, 2.63% (active); in the test with SR leukemia, -3.24% (active); in the test with RPMI-8226 leukemia, -34.9% (active). The growth with OVCAR-8 ovarian was 7.58% (active); in the test with OVCAR-5 ovarian, 6.58% (active); with OVCAR-4 ovarian, -1.98% (active); in the test on SK-OV-3 ovarian, -8.48% (active); in the test on IGROV1 ovarian, 9.79% (active); with OVCAR-3 ovarian it was 3.44% (active). The growth is 19.3% in the test with HS 578T breast and 4.04% (active) in the test with NCI/ADR-RES ovarian.
On to `COc1cc2c(cc1-c1c(C)noc1C)ncc1nc(C3CCOCC3)n(C3CCC(OC(F)F)CC3)c12` (stereo not given), for which the growth was 63.5% in the test on SK-MEL-2 melanoma; 60.9% in the test on EKVX NSCLC; 79.8% in the test on SN12C renal; 14.5% in the test on UO-31 renal; 21.4% in the test on TK-10 renal; 54.2% in the test with ACHN renal. The growth was 42.6% in the test on CAKI-1 renal; 41.7% in the test on A498 renal; 58.9% in the test with CCRF-CEM leukemia; 68.6% with MOLT-4 leukemia; 36.4% in the test on SR leukemia; 18% in the test with RPMI-8226 leukemia. Also, the growth was 69.1% in the test with OVCAR-8 ovarian; 71% in the test on OVCAR-5 ovarian; 48.8% with OVCAR-4 ovarian; 17.3% in the test with SK-OV-3 ovarian; 55.7% in the test on IGROV1 ovarian; 44.7% with OVCAR-3 ovarian. The growth with HS 578T breast is 54.9%; in the test on NCI/ADR-RES ovarian it was 53.7%.
